The sample as a whole holds a higher share of hits than the screen did.
Dicer inh – inhibitors of human Dicer processing of pre-microRNA | Q9UPY3 | cat-ELCCA pre-miR-21 Dicer processing, chemiluminescence; hits give high values | z-score at 25 µM | actives 6% (n = 47,000) | AID 1347074; in the data active means z-score above about 3, passing the limit was not always enough;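 further: plate controls were vehicle for no effect and no enzyme for full effect; higher signal means more uncleaved substrate so more Dicer inhibition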
Target sequence (Q9UPY3 whole entry, looked up): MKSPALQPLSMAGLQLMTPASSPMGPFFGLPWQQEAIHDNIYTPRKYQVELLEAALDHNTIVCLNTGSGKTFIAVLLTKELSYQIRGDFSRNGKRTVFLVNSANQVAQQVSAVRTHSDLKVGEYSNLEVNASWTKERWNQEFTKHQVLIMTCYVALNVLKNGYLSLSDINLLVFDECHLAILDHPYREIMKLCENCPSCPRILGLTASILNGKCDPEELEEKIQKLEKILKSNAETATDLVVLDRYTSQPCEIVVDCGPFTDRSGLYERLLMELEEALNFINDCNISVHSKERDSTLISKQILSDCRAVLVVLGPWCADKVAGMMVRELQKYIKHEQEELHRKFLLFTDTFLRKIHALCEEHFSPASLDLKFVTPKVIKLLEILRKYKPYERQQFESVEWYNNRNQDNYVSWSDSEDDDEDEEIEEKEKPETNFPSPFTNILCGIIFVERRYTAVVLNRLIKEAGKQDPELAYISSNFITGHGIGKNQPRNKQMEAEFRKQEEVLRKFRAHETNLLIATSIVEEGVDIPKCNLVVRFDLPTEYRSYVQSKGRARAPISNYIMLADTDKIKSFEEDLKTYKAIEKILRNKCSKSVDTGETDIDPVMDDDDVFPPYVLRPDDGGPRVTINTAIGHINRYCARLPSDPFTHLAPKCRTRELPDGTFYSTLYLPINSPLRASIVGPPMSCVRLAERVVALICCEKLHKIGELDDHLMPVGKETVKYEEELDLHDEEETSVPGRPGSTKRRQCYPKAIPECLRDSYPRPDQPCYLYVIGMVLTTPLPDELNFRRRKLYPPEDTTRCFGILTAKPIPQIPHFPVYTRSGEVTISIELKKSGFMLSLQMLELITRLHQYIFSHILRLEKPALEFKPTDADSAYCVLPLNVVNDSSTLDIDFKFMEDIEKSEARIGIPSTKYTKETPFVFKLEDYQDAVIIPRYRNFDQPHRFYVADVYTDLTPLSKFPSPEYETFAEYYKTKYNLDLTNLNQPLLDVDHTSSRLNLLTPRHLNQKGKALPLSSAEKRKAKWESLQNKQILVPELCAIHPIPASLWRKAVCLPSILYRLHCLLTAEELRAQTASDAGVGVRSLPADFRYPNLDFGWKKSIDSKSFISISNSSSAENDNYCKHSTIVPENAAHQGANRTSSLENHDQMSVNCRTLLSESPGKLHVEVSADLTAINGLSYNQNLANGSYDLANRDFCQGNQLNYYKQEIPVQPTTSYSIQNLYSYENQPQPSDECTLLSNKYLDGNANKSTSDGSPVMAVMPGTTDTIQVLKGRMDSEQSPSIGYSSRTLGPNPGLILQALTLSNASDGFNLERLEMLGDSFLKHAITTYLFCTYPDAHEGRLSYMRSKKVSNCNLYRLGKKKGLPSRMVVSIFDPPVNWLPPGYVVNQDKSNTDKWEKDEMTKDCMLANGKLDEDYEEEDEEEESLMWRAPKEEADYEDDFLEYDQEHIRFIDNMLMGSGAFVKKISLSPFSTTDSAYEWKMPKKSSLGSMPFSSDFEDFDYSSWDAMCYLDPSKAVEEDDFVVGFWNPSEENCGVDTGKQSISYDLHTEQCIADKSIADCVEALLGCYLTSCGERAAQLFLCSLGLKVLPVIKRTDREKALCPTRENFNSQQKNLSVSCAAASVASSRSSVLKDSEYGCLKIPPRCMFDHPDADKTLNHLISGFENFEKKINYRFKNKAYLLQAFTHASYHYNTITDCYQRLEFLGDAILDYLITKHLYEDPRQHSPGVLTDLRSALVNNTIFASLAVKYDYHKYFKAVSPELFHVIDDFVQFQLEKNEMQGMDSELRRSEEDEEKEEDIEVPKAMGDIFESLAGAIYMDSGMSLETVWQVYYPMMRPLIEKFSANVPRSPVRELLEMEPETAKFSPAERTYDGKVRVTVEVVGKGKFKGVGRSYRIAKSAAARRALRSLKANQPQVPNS
* hit, by the source's call.

Results for CCN(CC)C(=O)Cn1cc(C(=O)c2ccco2)c2ccccc21 ?
Dicer inh: -0.38

Results for Cc1ccc(S(=O)(=O)Nc2ccc(-c3cn4cccc(C)c4n3)cc2)cc1 ?
Dicer inh: 1.69

What do the screens show for `COc1ccc(-c2noc(COc3ccc(Cl)cc3)n2)cc1`?
Dicer inh: 2.83

Results for CC(=O)Nc1ncc(C(F)(F)F)cc1Cl ?
Dicer inh: -0.4

How did COc1ccc(C2c3c(oc4ccc(C)cc4c3=O)C(=O)N2c2nccs2)cc1OC (centres undefined) do in these assays?
Dicer inh: 2.48

What do the screens show for `Cc1ccc(C)n1-c1ccc(Cl)cc1C(=O)O`?
Dicer inh: 12.3*

How did COC(=O)c1sc(N2CCOCC2)c(C#N)c1-c1ccc(Cl)cc1 do in these assays?
Dicer inh: 1.29

What do the screens show for `Cc1ccc(/C(O)=C2/C(=O)C(=O)N(CC(C)O)C2c2ccc(O)cc2)cc1` (centres undefined)?
Dicer inh: -0.92

What do the screens show for `CCOC(=O)N1CCN(C(=O)CSc2ncccn2)CC1`?
Dicer inh: 0.08

What do the screens show for `COc1ccccc1C1C(C(=O)OC2CCCCC2)=C(C)NC2=C1C(=O)CC(C)(C)C2` (centres undefined)?
Dicer inh: -0.36

Results for CSc1sc(C(=O)N/N=C/c2cccs2)c2c1C(O)CCC2 (centres undefined) ?
Dicer inh: 12.5

Results for Cc1c(C[C@H](N)C(=O)O)sc2ccccc12 ?
Dicer inh: -0.63

What do the screens show for `COc1ccc(Cl)cc1S(=O)(=O)NCc1ccccn1`?
Dicer inh: 0.71

Results for CC(C)(C)c1ccc(OCC(=O)NN)c(C(C)(C)C)c1 ?
Dicer inh: 0.87

Results for S=c1[nH]c(=S)c2cnc(N3CCOCC3)nc2[nH]1 ?
Dicer inh: 3.41*

Results for COc1ccc(OC)c(C2N=C(N)Nc3nc4ccccc4n32)c1 (centres undefined) ?
Dicer inh: -1.18

Results for O=C(CSc1n[nH]c(=O)n1C1Cc2ccccc2C1)Nc1ccccc1 ?
Dicer inh: -0.79

What do the screens show for `COCCNC(=O)COc1ccc(Br)cc1`?
Dicer inh: 1.75

What do the screens show for `CC(C)c1nnc2c3c4c(sc3ncn12)CCCC4`?
Dicer inh: 0.39

Results for C=CC(C)(O)CC[C@]1(C)[C@H]2CC(=O)C=C(C)[C@]2(C)C[C@@H](O)[C@@H]1C (some centres undefined) ?
Dicer inh: 0.88

How did CCCc1cc(C(=O)Nc2ccc(N(CC)CC)cc2)nn1-c1ccccc1 do in these assays?
Dicer inh: 4.43*

What do the screens show for `COc1ccccc1OCc1nc(-c2ccc(Cl)cc2)no1`?
Dicer inh: 0.24

How did Nc1ccccc1CC(c1c[nH]c2ccccc12)c1c[nH]c2ccccc12 do in these assays?
Dicer inh: 4.75*

What do the screens show for `CC(C)S(=O)(=O)C/C(N)=N/OS(=O)(=O)c1ccc(Cl)cc1`?
Dicer inh: -1.48

How did Cc1nn(C)c(-n2ncc(C#N)c2N)c1[N+](=O)[O-] do in these assays?
Dicer inh: -0.46

Results for COc1ccc(C2C(C(=O)OC(C)(C)C)C(=O)CC(C)(O)C2C(=O)OC(C)(C)C)cc1OC (centres undefined) ?
Dicer inh: 0.04

How did CC(C)OC(=O)c1c(NC(=O)c2nc3ncccn3n2)sc2c1CCCC2 do in these assays?
Dicer inh: 0.78

Results for CCCCn1c(CCCO)nc2ccccc21 ?
Dicer inh: -0.83

How did CCOC(=O)c1nnn(-c2nonc2N)c1-c1cccc2ccccc12 do in these assays?
Dicer inh: 3.99*

How did CC1=C(C)CC2C(=O)N(c3ccc(F)cc3F)C(=O)C2C1 (centres undefined) do in these assays?
Dicer inh: 1.34

How did CCOC(=O)c1sc(SC)c(C#N)c1-c1cccs1 do in these assays?
Dicer inh: 0.08

How did Cc1nn(C)c(Sc2ccccc2NC(=O)C(Cl)Cl)c1[N+](=O)[O-] do in these assays?
Dicer inh: -0.27

How did CSc1ccccc1NC(=O)Cn1nc([N+](=O)[O-])c(Br)c1C do in these assays?
Dicer inh: -0.37

Results for CSc1sc(C(=O)Nc2ccc(Cl)cc2)c2c1C=CCC2 ?
Dicer inh: -1.88

How did O=C(C1CC1)N1c2ccccc2CCc2ccccc21 do in these assays?
Dicer inh: 2.79

What do the screens show for `CC1O[C@]2(C)OC1[C@]1(C)OC(C)[C@H]2O1` (some centres undefined)?
Dicer inh: -0.31

Results for O=C1CC(c2ccc(F)cc2)Cc2nc(Nc3ccc(F)cc3)ncc21 (centres undefined) ?
Dicer inh: 0.03

How did CCOC(=O)CCN1C(=O)c2ccccc2C1=O do in these assays?
Dicer inh: 0.31

What do the screens show for `O=C1CC(c2ccccc2)Oc2cc(Cl)ccc21` (centres undefined)?
Dicer inh: -1.55

What do the screens show for `Cc1onc(-c2c(Cl)cccc2Cl)c1C(=O)NNc1cccc(C(F)(F)F)n1`?
Dicer inh: 0.88

How did O=C(COc1ccccc1)N(Cc1cccs1)C1CCS(=O)(=O)C1 (centres undefined) do in these assays?
Dicer inh: 3.08*

How did c1ccc(CCN2CN(CCCN3CCOCC3)c3nc4ccccc4n3C2)cc1 do in these assays?
Dicer inh: -1.41

Results for CC(C)n1c2ccccc2c2ccccc21 ?
Dicer inh: 0.68

What do the screens show for `CC(C)(CO)Nc1ccc(C(F)(F)F)cc1[N+](=O)[O-]`?
Dicer inh: -0.21

How did NNC(=O)CSCc1c(Cl)cccc1Cl do in these assays?
Dicer inh: 0.86

Results for O=C(Nc1ccc(Cl)cc1)Nc1cc(Cl)sc1Cl ?
Dicer inh: 4.67*

Results for O=C1C2=C(c3ccccc3)c3cc(Cl)ccc3C2Sc2ccccc21 (centres undefined) ?
Dicer inh: -0.03

Results for N#CC1=C(N)Oc2n[nH]c(-c3ccccc3)c2C12C(=O)Nc1ccc(F)cc12 (centres undefined) ?
Dicer inh: -0.26

What do the screens show for `COc1ccc(C(=O)CN2C3=NCCN3c3ccccc32)cc1`?
Dicer inh: 0.1

What do the screens show for `Cc1[nH]c2[nH]n(-c3ccccc3)c(=O)c2c(=O)c1Cc1ccc(Cl)cc1`?
Dicer inh: -3.58

What do the screens show for `Cn1c(=O)n(CC(=O)O)c(=O)c2c1nc1n2CCCN1c1ccc(Cl)cc1`?
Dicer inh: 3.02*

How did CCOC(=O)CSC(=S)Nc1ccc(C)cc1C do in these assays?
Dicer inh: 0.37

What do the screens show for `COc1ccc(OC)c(C2NC(=O)c3c(sc4c3CCCC4)N2)c1` (centres undefined)?
Dicer inh: 0.09

What do the screens show for `C=CCn1c(NCc2ccccc2O)nc2ccccc21`?
Dicer inh: 0.92

What do the screens show for `Cn1nc(-c2ccccc2)c(C#N)c1S(C)(=O)=O`?
Dicer inh: 3.22*

How did Cc1cc(Br)cnc1N=CN(C)C do in these assays?
Dicer inh: 3.01*

How did Cc1c(N=CN(C(=O)c2ccccc2)c2cccc([N+](=O)[O-])c2C)cccc1[N+](=O)[O-] do in these assays?
Dicer inh: -0.95

How did CCN(CC)c1nc(C)nc2c1sc(=S)n2-c1ccccc1 do in these assays?
Dicer inh: -2.07

What do the screens show for `COCCCNc1ccc([N+](=O)[O-])c(NCCCOC)c1C#N`?
Dicer inh: -0.36

Results for COc1cccc(N2CC(=O)N(N)CC2=O)c1 ?
Dicer inh: 3.77*

Results for Cc1ccc(-c2c3c(=O)n(C)c(=O)n(C)c3cn2-c2cc(C)c(C)cc2N)cc1 ?
Dicer inh: -0.04

Results for COc1ccc(OC)c(CN2CCN(Cc3ccc(SC)cc3)CC2)c1 ?
Dicer inh: 2.18

What do the screens show for `O=c1[nH]c(=O)n(-c2ccccc2)c2c1CN(Cc1ccco1)CN2`?
Dicer inh: 0.98

Bioassay records: PubChem, Center for Chemical Genomics, University of Michigan
